# Laboratory results taken from ChEMBL document CHEMBL1961873, “Compounds: GSK PKIS; Assays: Nanosyn kinase panel” (2012).
# How the values were obtained:
# [1] = molecular target: Tyrosine-protein kinase receptor UFO (Homo sapiens) (UniProt P30530); settings: at 1 µM
# [2] = molecular target: Tyrosine-protein kinase Blk (Homo sapiens) (UniProt P51451); settings: at 0.1 µM
# [3] = molecular target: Tyrosine-protein kinase Blk (Homo sapiens) (UniProt P51451); settings: at 1 µM
# [4] = molecular target: T1, Cytoplasmic tyrosine-protein kinase BMX (Homo sapiens) (UniProt P51813); settings: at 0.1 µM
# T1 sequence (whole entry): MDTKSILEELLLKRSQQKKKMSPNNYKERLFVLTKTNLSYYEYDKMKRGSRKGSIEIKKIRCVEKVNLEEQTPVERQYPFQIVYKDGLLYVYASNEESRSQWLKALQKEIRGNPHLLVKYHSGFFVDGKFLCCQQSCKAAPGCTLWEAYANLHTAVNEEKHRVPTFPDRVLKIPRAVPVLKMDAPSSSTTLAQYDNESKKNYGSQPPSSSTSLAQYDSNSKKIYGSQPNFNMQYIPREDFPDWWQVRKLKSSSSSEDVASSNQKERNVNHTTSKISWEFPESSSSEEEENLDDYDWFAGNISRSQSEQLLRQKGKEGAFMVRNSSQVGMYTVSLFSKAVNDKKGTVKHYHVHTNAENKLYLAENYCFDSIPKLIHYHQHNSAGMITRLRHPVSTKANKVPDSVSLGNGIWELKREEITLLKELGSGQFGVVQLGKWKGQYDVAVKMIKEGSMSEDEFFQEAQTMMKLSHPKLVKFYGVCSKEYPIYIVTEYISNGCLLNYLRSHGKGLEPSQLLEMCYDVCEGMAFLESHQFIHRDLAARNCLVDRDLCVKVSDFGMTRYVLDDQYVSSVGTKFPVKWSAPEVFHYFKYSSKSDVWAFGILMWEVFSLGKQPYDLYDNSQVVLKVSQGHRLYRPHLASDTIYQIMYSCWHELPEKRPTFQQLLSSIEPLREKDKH
# [5] = molecular target: T1, Cytoplasmic tyrosine-protein kinase BMX (Homo sapiens); settings: at 1 µM
# [6] = molecular target: Protein-tyrosine kinase 6 (Homo sapiens) (UniProt Q13882); settings: at 0.1 µM
# Sequence of Protein-tyrosine kinase 6 (Homo sapiens) (Q13882 whole entry, looked up): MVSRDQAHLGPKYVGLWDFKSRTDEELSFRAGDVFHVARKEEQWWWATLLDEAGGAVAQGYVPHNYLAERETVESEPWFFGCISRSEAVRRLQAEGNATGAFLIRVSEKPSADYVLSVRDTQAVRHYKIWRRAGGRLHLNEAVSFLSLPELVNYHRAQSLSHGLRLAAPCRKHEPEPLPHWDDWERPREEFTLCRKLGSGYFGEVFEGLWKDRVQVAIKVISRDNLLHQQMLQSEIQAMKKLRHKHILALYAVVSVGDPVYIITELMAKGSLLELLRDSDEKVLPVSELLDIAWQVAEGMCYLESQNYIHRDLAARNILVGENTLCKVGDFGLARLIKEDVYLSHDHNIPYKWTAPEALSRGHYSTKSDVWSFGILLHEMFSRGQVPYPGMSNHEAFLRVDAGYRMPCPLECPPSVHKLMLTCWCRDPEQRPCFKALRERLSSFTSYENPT
# [7] = molecular target: Protein-tyrosine kinase 6 (Homo sapiens) (UniProt Q13882); settings: at 1 µM
# [8] = molecular target: Tyrosine-protein kinase BTK (Homo sapiens) (UniProt Q06187); settings: at 0.1 µM
# Sequence of Tyrosine-protein kinase BTK (Homo sapiens) (Q06187 whole entry): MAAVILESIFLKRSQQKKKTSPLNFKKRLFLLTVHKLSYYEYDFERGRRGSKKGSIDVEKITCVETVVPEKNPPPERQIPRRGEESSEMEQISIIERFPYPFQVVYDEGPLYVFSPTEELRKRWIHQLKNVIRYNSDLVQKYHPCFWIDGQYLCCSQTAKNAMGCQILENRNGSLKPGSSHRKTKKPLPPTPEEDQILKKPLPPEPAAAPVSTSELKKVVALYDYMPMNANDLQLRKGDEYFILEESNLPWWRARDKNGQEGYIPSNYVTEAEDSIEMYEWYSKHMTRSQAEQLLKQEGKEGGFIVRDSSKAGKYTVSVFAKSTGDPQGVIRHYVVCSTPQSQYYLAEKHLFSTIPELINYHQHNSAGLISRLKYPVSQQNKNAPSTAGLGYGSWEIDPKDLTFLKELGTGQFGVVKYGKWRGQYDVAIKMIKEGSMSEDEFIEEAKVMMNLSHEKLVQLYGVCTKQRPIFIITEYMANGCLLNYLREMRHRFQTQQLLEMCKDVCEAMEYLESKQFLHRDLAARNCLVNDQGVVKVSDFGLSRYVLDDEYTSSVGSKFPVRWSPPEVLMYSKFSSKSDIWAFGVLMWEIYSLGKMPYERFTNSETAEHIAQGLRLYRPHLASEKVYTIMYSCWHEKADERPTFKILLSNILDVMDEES
# [9] = molecular target: Tyrosine-protein kinase BTK (Homo sapiens) (UniProt Q06187); settings: at 1 µM
# [10] = molecular target: Tyrosine-protein kinase CSK (Homo sapiens) (UniProt P41240); settings: at 0.1 µM;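 note: value given is the averaged percent inhibition of CSK kinase activity, from the GSK PKIS kinase inhibitor set screening panel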
# Sequence of Tyrosine-protein kinase CSK (Homo sapiens) (P41240 2-450 limits assumed): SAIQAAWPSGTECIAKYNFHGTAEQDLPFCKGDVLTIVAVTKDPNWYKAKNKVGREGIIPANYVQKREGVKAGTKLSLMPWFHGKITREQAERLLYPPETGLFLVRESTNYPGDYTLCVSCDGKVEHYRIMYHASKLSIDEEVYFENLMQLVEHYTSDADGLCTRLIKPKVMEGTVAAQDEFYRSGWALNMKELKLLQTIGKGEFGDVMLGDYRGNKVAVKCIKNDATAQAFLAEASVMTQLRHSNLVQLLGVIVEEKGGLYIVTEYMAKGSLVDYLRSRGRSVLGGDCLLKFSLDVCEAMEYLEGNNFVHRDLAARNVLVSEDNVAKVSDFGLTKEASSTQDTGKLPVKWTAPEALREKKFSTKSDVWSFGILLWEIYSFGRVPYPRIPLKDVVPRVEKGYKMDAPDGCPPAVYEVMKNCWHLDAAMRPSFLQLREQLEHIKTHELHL
# Sequence of Tyrosine-protein kinase Blk (Homo sapiens) (P51451 2-505 limits assumed): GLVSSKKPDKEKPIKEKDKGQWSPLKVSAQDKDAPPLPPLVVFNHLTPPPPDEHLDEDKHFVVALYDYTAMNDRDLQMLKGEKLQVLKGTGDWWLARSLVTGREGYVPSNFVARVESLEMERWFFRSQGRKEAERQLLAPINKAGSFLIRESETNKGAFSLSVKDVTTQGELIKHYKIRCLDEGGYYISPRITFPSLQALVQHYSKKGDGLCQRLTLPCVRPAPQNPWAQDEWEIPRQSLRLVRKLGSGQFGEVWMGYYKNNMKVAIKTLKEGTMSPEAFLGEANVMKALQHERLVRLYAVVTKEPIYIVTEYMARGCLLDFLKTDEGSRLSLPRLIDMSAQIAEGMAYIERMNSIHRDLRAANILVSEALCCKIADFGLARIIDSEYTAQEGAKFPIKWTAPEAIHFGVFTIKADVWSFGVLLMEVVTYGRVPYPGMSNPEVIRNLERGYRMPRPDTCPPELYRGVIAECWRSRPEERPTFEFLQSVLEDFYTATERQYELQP
# Sequence of Tyrosine-protein kinase receptor UFO (Homo sapiens) (P30530 whole entry): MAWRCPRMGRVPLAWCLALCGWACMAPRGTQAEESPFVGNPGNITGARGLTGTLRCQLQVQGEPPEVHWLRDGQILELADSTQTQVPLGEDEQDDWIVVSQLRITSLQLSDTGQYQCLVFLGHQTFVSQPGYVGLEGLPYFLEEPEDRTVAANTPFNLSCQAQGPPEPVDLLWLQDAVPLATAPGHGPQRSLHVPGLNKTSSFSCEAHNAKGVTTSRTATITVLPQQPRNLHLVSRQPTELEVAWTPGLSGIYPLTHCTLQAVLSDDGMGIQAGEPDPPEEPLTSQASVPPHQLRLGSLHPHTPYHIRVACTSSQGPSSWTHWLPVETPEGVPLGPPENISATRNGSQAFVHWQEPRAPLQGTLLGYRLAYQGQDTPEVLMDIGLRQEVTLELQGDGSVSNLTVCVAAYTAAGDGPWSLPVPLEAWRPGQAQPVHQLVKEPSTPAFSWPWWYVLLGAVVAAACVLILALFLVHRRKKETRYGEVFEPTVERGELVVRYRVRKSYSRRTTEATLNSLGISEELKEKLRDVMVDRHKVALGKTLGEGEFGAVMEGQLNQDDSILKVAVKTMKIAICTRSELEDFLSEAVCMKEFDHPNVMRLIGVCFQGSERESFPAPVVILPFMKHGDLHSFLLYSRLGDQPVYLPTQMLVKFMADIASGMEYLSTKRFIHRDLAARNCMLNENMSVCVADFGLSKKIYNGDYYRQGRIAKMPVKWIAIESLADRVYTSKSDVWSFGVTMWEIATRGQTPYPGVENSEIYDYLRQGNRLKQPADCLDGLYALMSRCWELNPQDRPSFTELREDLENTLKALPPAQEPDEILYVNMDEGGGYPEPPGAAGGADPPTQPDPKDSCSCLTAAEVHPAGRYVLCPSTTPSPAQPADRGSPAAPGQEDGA
SMILES,inhibition [1],inhibition [2],inhibition [3],inhibition [4],inhibition [5],inhibition [6],inhibition [7],inhibition [8],inhibition [9],inhibition [10]
COc1ccc(-c2nn3ncccc3c2-c2ccnc(Nc3cccc(C(F)(F)F)c3)n2)cc1,-2.69%,2.61%,7.74%,2.37%,-4.27%,2.5%,17.9%,0.09%,1.7%,2.1%
O=S(=O)(CCOCc1ccc(-c2ccc3ncnc(Nc4ccc(OCc5cccc(F)c5)c(Cl)c4)c3c2)o1)c1ccccc1,1.46%,-1.07%,1.68%,-0.56%,1.08%,0.18%,1.77%,-1.67%,-1.3%,1.76%
O=C(Nc1ccc(Oc2ccc3[nH]c(NC(=O)c4ccco4)nc3c2)cc1)Nc1cc(C(F)(F)F)ccc1F,60.5%,-3.12%,1.7%,-2.09%,1.74%,1.76%,3.78%,-3.7%,-3.03%,2.94%
Nc1ccc(C#Cc2cncnc2Nc2ccc(OCc3cccc(F)c3)c(Cl)c2)cc1,-3.04%,2.28%,3.41%,4.02%,2.63%,0.17%,4.63%,-0.24%,1.11%,-1.23%
ON=C1CCc2cc(-c3nc(C4CCNCC4)[nH]c3-c3ccncc3)ccc21,2.54%,0.32%,2.67%,1.43%,-1.75%,-0.84%,-2.02%,-1.11%,3.08%,-4.87%
COc1ccc2ncnc(Nc3ccc(OCc4ccccc4)cc3)c2c1,-5.04%,2.17%,6.3%,2.68%,2.81%,0.54%,9.39%,-0.01%,1.33%,2.5%
N#Cc1cccc(Nc2nccc(-c3cnn4ncccc34)n2)c1,33.8%,5.38%,26.5%,4.87%,39.7%,5.32%,23.5%,2.23%,5.13%,5.02%
CN(C)CCCn1c(-c2nonc2N)nc2cnccc21,-8.31%,1.44%,3.44%,3.45%,3.08%,0.2%,3.36%,0.72%,0.12%,1.79%
COc1cc2ncn(-c3cc(OCc4ccccc4S(C)(=O)=O)c(C#N)s3)c2cc1OC,43.5%,16.6%,72.3%,1.45%,33.1%,4.42%,9.89%,1.87%,11.8%,7.28%
COc1cccc(-n2nc(C)c3c(N/N=C(\C)c4ccncc4)ncnc32)c1,0.56%,-0.21%,1.02%,1.51%,3.74%,-1.24%,-0.15%,0.11%,-0.4%,-0.83%
Cc1ccc(Nc2ccnc(Nc3cccc(C(N)=O)c3)n2)cc1O,0.42%,11.8%,71.2%,14.1%,56.7%,48.9%,91.5%,3.4%,29.1%,10.8%
CCOc1nccc2c1nc(-c1nonc1N)n2CC,-0.05%,3.42%,2.55%,1.6%,1.81%,0.8%,2.85%,1.49%,2.44%,3.08%
CN(c1ccc(NC(=O)Nc2ccc(OC(F)(F)F)cc2)cc1)c1ccnc(Nc2cccc(S(N)(=O)=O)c2)n1,16.2%,29.4%,86.3%,5.28%,26.1%,16.1%,77.1%,0.33%,5.19%,3.6%
COc1cc(Nc2nccc(-c3cnn4ncccc34)n2)cc(OC)c1,20.7%,2%,24.8%,7.04%,31.3%,0.23%,17.6%,1.94%,11.3%,2.91%
N#Cc1c(NC(=O)c2ccccc2F)sc2c1CCCC2,2.38%,-0.71%,0.42%,-1.17%,-1.62%,0.56%,-1.93%,0.32%,-0.23%,-1.65%
[O-][S+]1CCN(Cc2ccc(-c3ccc4ncnc(Nc5ccc(OCc6ccccc6)c(Cl)c5)c4c3)o2)CC1,0.46%,-0.34%,6.7%,0.31%,2.05%,0.38%,11%,-1.44%,-0.83%,-0.03%
COc1cccc(-n2ncc3c(N/N=C/c4ccc(C)cc4)ncnc32)c1,-6.6%,3.17%,7.15%,5.21%,10.6%,3.4%,5.43%,-0.28%,0.44%,2.91%

SMILES,inhibition [1],inhibition [2],inhibition [3],inhibition [4],inhibition [5],inhibition [6],inhibition [7],inhibition [8],inhibition [9],inhibition [10]
NC(=O)c1cccc(Nc2nccc(Nc3cccc(F)c3)n2)c1,-2.93%,0.38%,13.8%,4.88%,37.9%,4.3%,36.2%,0.63%,7.3%,0.49%
Cc1ccc(C(=O)NC2CC2)cc1-c1ccc2[nH]ncc2c1,6.55%,-1.8%,-1.6%,-2.64%,-6.39%,-2.14%,-3.93%,0.06%,-1.33%,–
CN1CCN(C(=O)c2ccc(NC(=O)Nc3ccc(N(C)c4ccnc(Nc5ccc(CS(C)(=O)=O)cc5)n4)cc3)cc2)CC1,11.9%,2.76%,24.4%,19.1%,68%,-1.96%,13.5%,1.59%,16%,-1.19%
CCS(=O)(=O)c1ccc(OC)c(Nc2ncc(-c3cccc(OC)c3)o2)c1,-1.98%,10.4%,64.3%,-2.1%,25.9%,6.68%,40.7%,3.67%,21.6%,-0.51%
Cc1cc(Cl)cc2c1NC(=O)C2=NNc1ccc(S(N)(=O)=O)cc1,-2.47%,1.98%,1.63%,3.4%,2.55%,-0.72%,1.77%,2.48%,0.33%,-0.78%
NS(=O)(=O)c1ccc(N/N=C2\C(=O)Nc3ccc(Cl)cc32)cc1,-3.81%,2.51%,6.13%,-0.25%,4.68%,2.27%,5.96%,0.31%,0.56%,4.9%
O=C1Nc2ccc(-c3cccnc3)cc2C1=Cc1cc(Br)c(O)c(Br)c1,-2.44%,2.77%,10.8%,-2.3%,4.31%,4.36%,10.7%,0.22%,1.61%,4.14%
COc1cc2ncnc(Nc3ccc4c(cnn4Cc4ccccc4)c3)c2cc1OC,-3.18%,13.9%,60.8%,3.73%,23.4%,13.1%,53.2%,4.09%,29.1%,11.1%
CN(C)c1cc2c(Nc3ccc4c(cnn4Cc4ccccc4)c3)ncnc2cn1,-3.44%,3.2%,22.6%,3.53%,20.8%,5.3%,29.2%,1.09%,9.11%,6.06%
COc1cccc(-n2ncc3c(N/N=C/c4ccc(S(C)(=O)=O)cc4)ncnc32)c1,1.34%,7.91%,38.4%,10.1%,30.7%,6.33%,26.8%,-4.35%,-3.39%,5.8%
CCS(=O)(=O)c1ccc(OC)c(Nc2nccc(N(C)c3ccc4c(C)n[nH]c4c3)n2)c1,-3.9%,15.4%,67.5%,3.66%,23.2%,18.8%,79.3%,2.21%,27.1%,1.43%
Oc1cccc(-c2nc(-c3ccccc3)[nH]c2-c2ccncc2)c1,-0.19%,2.99%,8.82%,7.29%,8.97%,13%,55.4%,2.03%,2.36%,6.74%
COC(=O)c1cncc(/C=C/c2c(C)cc(O)cc2C)c1,-5.3%,3.73%,13.6%,4.1%,29.6%,11.4%,50.2%,1.9%,2.92%,4.04%
OCc1ccc(-c2nc(-c3ccccn3)c(-c3ccc4c(c3)OCO4)[nH]2)cc1,-3.37%,3.13%,5.92%,-2.19%,4.67%,4.49%,5.07%,3.02%,3.51%,3.92%
CN(C)C(=O)O[C@H]1CN[C@H](C#Cc2cc3ncnc(Nc4ccc(OCc5cccc(F)c5)c(Cl)c4)c3s2)C1,-1.68%,2.47%,4.23%,-3.39%,3.3%,5.52%,4.14%,-1.08%,0.74%,0.6%
COC(=O)c1ccc2c(c1)C(=Cc1cc(Br)c(O)c(Br)c1)C(=O)N2,-4.28%,3.19%,11.6%,3.04%,7.64%,2.4%,6.95%,-1.29%,0.81%,-0.27%
